PubChem BioAssay (NCI)
“And” between values parts separate entries of the source, which are not always exact repeats. Identical values can stand only once. Compounds without any hit were thinned out: in the full panel of roughly 83,000, 20% have a hit.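 A percent growth of 40 corresponds to 60% growth inhibition; 0 means no net growth; -100 means all cells died. Active threshold: below 10.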 Unmarked numbers belong to inactive results. The source made the active and inactive calls.

Tested on: MDA-MB-468 breast
Assay: NCI-60 one-dose screen, 48 h (100 = growth as untreated, 0 = no growth, -100 = all killed)
Details: 10 µM unless noted

`OCCN1CCN(c2nc(Nc3ccc(-c4nc5ccccc5[nH]4)cc3)c3cn[nH]c3n2)CC1` was tested. Which growth did it give?
The growth was -82.3% (active).

For `COc1cc2cc(NCc3ccncc3)nc(C)c2cc1OC`, which growth is on record?
The growth was 87.7%.

`Cn1cnc([N+](=O)[O-])c1S(=O)(=O)Oc1cccc2ccccc12` was tested. Which growth did it give?
Its growth is 58.9%.

With `COc1cc2nc(NC3CCCC3)nc(NC3CCN(C(C)C)CC3)c2cc1OC` as the molecule, how does the growth read?
Its growth is 45.4%.

Which growth does the source give for `C=CCc1cc(C)ccc1NC(C(=O)NCC(=O)OC)c1ccccc1` (stereo not given) here?
Its growth is 111%.

Which growth does the source give for `CCC(CC)COC(=O)c1ccc(O)c(O)c1` here?
Its growth is 80.6%.

With `CSc1nnc2c(=O)n(C)c(=O)n(C)c2n1` as the molecule, how does the growth read?
The growth was 108%.

With `COc1ccc([C@H]2[C@H](O)C(=O)N2c2cc(OC)c(OC)c(OC)c2)cc1F` as the molecule, how does the growth read?
The growth was 26.4%.

Which growth does the source give for `COc1ccc(Nc2[nH]n(C3=Nc4ccccc4Sc4ccccc43)c(=O)c2C#N)cc1` here?
Its growth is -3.96% (active).

Which growth does the source give for `Cc1cnc(N)nc1OCC(C)(C)CNC(=O)c1cccc(-c2ccc(S(=O)(=O)Nc3ccc4c(c3)N(C(=O)C3CC3)CCC4)cc2)c1` here?
The growth was 22.6%.

With `COc1ccc(/C=C2\SC(=S)N(CCCN3CCOCC3)C2=O)c(OC)c1` as the molecule, how does the growth read?
The growth was 87.4%.

For `Nc1ccccc1Nc1ccccc1`, which growth is on record?
The growth was 120% and 118%.

`O=C(C(=O)N1CCCCC1)c1ccc(OC2OC(CO)C(O)C(O)C2O)cc1` (stereo not given) was tested. Which growth did it give?
The growth was 100%.

Which growth does the source give for `CS(=O)(=O)c1ccc(-c2nn(-c3ccccc3)cc2/C=N/NC(=O)c2nc(N)n[nH]2)cc1` here?
The growth was 98.2%.

For `CCCCCCCCn1cc(C2=C(c3coc4ccc(OC)cc34)C(=O)NC2=O)c2ccccc21`, which growth is on record?
Its growth is 103%.

`COc1cc(/C=C\c2cc(OC)c(OC)c(OC)c2)cc(N/C=C\C(=O)c2c[nH]c3ccccc23)c1OC` was tested. Which growth did it give?
Its growth is -55.8% (active).

With `Nc1c2ccccc2nc2ccccc12` (tested in a mixture with another compound) as the molecule, how does the growth read?
The growth was -18.6% (active).

With `COc1cc2c(cc1O)CC[C@@H]1[C@@H]2CC[C@]2(C)[C@@H](NCCN(C)C)CC[C@@H]12` as the molecule, how does the growth read?
Its growth is -85.1% (active).

How did the growth turn out when `CCN(CC)CCCNc1nc2ccccc2c2c(=O)c3cc(Cl)ccc3sc12` was run?
The growth was 54.5%.

For `CC12CCC(/C(=C/NNc3ccc([N+](=O)[O-])cc3[N+](=O)[O-])C1=O)C2(C)C` (stereo not given), which growth is on record?
Its growth is 45%.

`COc1ccc(C(=O)c2no[n+]([O-])c2C(=O)c2ccc(OC)cc2)cc1` was tested. Which growth did it give?
Its growth is -88.4% (active).

Which growth does the source give for `C=C1CCC2C3(C)COC(c4ccc(OC)cc4Br)OC3CCC2(C)C1/C=C/C1=CCOC1=O` (stereo not given) here?
Its growth is 54.3%.

How did the growth turn out when `COc1cc(-c2nc(C(=O)NCC(=O)NO)nn2-c2ccc(Cl)cc2)cc(OC)c1OC` was run?
The growth was 112%.

How did the growth turn out when `O=[N+]([O-])c1ccc(-n2[nH]nnc2=S)cc1` was run?
Its growth is 123%.

Which growth does the source give for `O=C1C(Cl)=C(Nc2ccc(S(=O)(=O)N3CCOCC3)cc2)C(=O)c2ccccc21` here?
The growth was 74.1%.

`CCN(CC)CCCCCCNc1ccnc2cc(Cl)ccc12` was tested. Which growth did it give?
Its growth is 61.1%.

How did the growth turn out when `C=CC(C)(O)CCC1C(=C)CCC2C(C)(C)CCCC12C` (stereo not given) was run?
The growth was 109%.

With `Nc1c(C(=O)O)[nH]c(=O)[nH]c1=O` as the molecule, how does the growth read?
The growth was 103%.

How did the growth turn out when `Cc1ccc(Oc2c(/C=N/NC(=O)Cn3c(=O)sc4ccccc43)c(C)nn2-c2ccccc2)cc1` was run?
The growth was 41%.

`O=C1Nc2cc(Cl)ccc2/C1=C\c1ccc(OCc2ccc(Br)cc2F)cc1` was tested. Which growth did it give?
The growth was -37.8% (active).

With `CCCCC(=O)Nc1ncc(Cc2ccccc2Cl)s1` as the molecule, how does the growth read?
The growth was 14.1%.

For `NC(=O)CN1C(=O)c2ccccc2C1=O`, which growth is on record?
The growth was 107%.

With `O=C(Cc1ccc(/C=C/C(=O)c2ncc[nH]2)cc1)Nc1ccc(F)cc1` as the molecule, how does the growth read?
The growth was 4.59% (active).

Which growth does the source give for `C=CCOc1cccc(/C=C2\SC(=S)N(C3CC(=O)N(c4ccc(Br)cc4)C3=O)C2=O)c1` (stereo not given) here?
Its growth is 111%.

How did the growth turn out when `COc1ccc(S(=O)(=O)Oc2ccc(-c3sc4cc(OS(=O)(=O)c5ccc(OC)cc5)ccc4c3C(=O)c3ccc(OCCN4CCCCC4)cc3)cc2)cc1` was run?
Its growth is 94.3%.

With `COc1ccc2c(O)c(/C=C3\N=Nc4ncccc43)oc2c1C[C@H]1CCNC[C@H]1F` as the molecule, how does the growth read?
The growth was -39% (active).

How did the growth turn out when `Cc1ccc(Sc2ccccc2N)cc1` was run?
The growth was 81.2%.

For `N#Cc1ccccc1-c1ccc(CN2C(=O)S/C(=C\c3ccc(Br)cc3)C2=O)cc1`, which growth is on record?
The growth was 112%.

Which growth does the source give for `O=C(O)c1ccccc1Cc1ccc(F)c2ccccc12` here?
The growth was 110% and 102%.

Which growth does the source give for `N#CC1=C(c2ccccc2)Nc2c(c(-c3ccc(Cl)cc3)nn2-c2ccccc2)C12C(=O)Nc1ccc(Cl)cc12` (stereo not given) here?
The growth was 70%.
